The values that follow come from PubChem BioAssay.

SMILES strings stand for the structures. For some assays here: Measured potencies and affinities stand elsewhere. Calls of active or inactive are those of the source. Unless noted, no rule for the calls is given here.

Assay [1] in a line: chitosan synthesis blockers in C. neoformans – flow cytometry, Cibacron Brilliant Red staining (AID 1347148).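 Also: compound exposure lasted three days at 37 degrees C.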 The settings on record: Cryptococcus neoformans chitosan, stronger effect = lower value; at 10 µM unless noted. For orientation: In flow cytometry, cells or beads pass a laser one at a time.
Assay [2] can be described thus: compounds altering HSF1 focus formation in cells – imaging, Selleck Cancer Library (AID 1347162; in the data active = plate-normalised HSF1 focus index below about 0.46). The settings on record: human cells, HSF1 nuclear foci imaging, at 10 µM; SSMD: measured here: HSF1 foci SSMD mean; cell count: measured here: cell number; plate-normalised HSF1 focus index: stronger effect = lower value.
Assay [3] in a line: compounds altering viability of human ES cells (AID 493140).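 Also: cells exposed to compounds for four days before counting.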 The conditions noted are these: human embryonic stem cell survival screen; stronger effect = higher value.
Assay [4] can be described thus: blockers of polyQ-driven CASP3 activation – cell-based (AID 1583). The conditions noted are these: polyglutamine-induced caspase-3 activation, cell assay; stronger effect = higher value;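 tested at 10 µM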.
A short description of assay [5]: yeast 75Q aggregation reduction – 75Q-TubU reporter (AID 1593). The conditions noted are these: Yeast 75Q polyglutamine aggregation reporter.
The nature of assay [6]: restoration of touch response, mutant HTT neurons – whole organism, C. elegans mechanosensory neurons, N-terminal huntingtin (AID 1599). The settings on record: C. elegans polyQ-huntingtin mechanosensory neurons, stronger effect = higher value.
A short description of assay [7]: blockers of cytochrome c efflux from mitochondria – biochemical, purified mitochondria (AID 1603).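 Also: mouse liver mitochondria challenged with calcium chloride; signal normalized to the plate average as 100%.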 The conditions noted are these: stronger effect = lower value.
A short description of assay [8]: polyglutamine aggregate formation blockers (AID 1604). The settings on record: polyglutamine-induced protein aggregation inhibition assay; stronger effect = higher value; tested at 2.5 µM.
Assay [9] can be described thus: glutamate transport activators, MN-1 cells, MN-1 cell line (AID 1612).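 Also: tested at 1 µM final; 0% = mean of DMSO vehicle wells on each plate; positive means more glutamate uptake than control and negative means less.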 The conditions noted are these: MN-1 motor neuron cells, stronger effect = higher value.
Assay [10] is described as follows: 75Q-TubH aggregate inhibition, S. cerevisiae, yeast (AID 1616). The conditions noted are these: S. cerevisiae 75Q-TubH polyglutamine aggregation suppression; stronger effect = higher value.
Assay [11] in a line: blockers of cellular phospholipid synthesis – cell-based, LOPAC library, screen 4, primary screen (AID 1347384). The conditions noted are these: animal cells, phospholipid biosynthesis inhibition screen; at 10 µM.

Consider `Nc1ncnc2c1ncn2[C@@H]1CCCO1`, for which the fold fluorescence in assay [1] was 2.55 [at 243.6 µM] (inactive).

`COC(=O)c1ccc(O)c(NC(=O)COc2ccc(C34CC5CC(CC(C5)C3)C4)cc2)c1`: in assay [2], the SSMD was -6.52, the cell count was 7200 and the plate-normalised HSF1 focus index is 0.766 (inactive).

With `CCCCC[C@@H](O)/C=C/[C@H]1[C@H](CC(=O)CCCCC(=O)O)[C@H](O)C[C@@H]1O`, the fold fluorescence in [1] is 4.59 (inactive).

Regarding `CCCCC[C@@H](O)CC[C@H]1[C@H](CCCCCCC(=O)O)C(=O)C[C@@H]1O`, in assay [1], the fold fluorescence was 5.11 (inactive).

Regarding `OC[C@H]1O[C@@H](n2cnc3c2NC=NC[C@H]3O)CC1O` (stereo partly specified), in assay [2], the SSMD came out at 3.2, the cell count came to 7070 and the plate-normalised HSF1 focus index was 1.17 (inactive).

For the compound `CCOC(=O)C1=C(C)NC(=S)N[C@H]1c1cccc(O)c1`, the fold fluorescence in assay [1] was 3.63 [at 171 µM] (inactive).

For `C=C1O[C@](CO)(n2cnc3c(N)ncnc32)[C@@H](O)[C@H]1O`, in assay [1], the fold fluorescence was 10.1 [at 179 µM] (inactive).

Regarding `CCCCCCCCCCCCCCCCCCOP(=O)(O)OC1CC[N+](C)(C)CC1`, in [2], the SSMD is -3.23, the cell count amounted to 7160 and the plate-normalised HSF1 focus index was 0.793 (inactive).

Take `CC[C@H]1/C=C(\C)C[C@@H](C)C[C@@H](OC)[C@@H]2O[C@](O)(C(=O)C(=O)N3CCCC[C@@H]3C(=O)O[C@@H](/C(C)=C/[C@H]3CC[C@H](O)[C@@H](OC)C3)[C@@H](C)[C@H](O)CC1=O)[C@@H](C)C[C@H]2OC`: the fold fluorescence in assay [1] was 13.8 [at 63.1 µM] (inactive).

With `CO[C@H]1/C=C\C=C(/C)C(=O)NC2=CC(=O)C(NCCN(C)C)=C(C[C@@H](C)C[C@H](OC)[C@H](O)[C@@H](C)/C=C(\C)[C@@H]1OC(N)=O)C2=O`, in [2], the SSMD is 3.16, the cell count amounted to 7300 and the plate-normalised HSF1 focus index was 1.12 (inactive).

Take `CO[C@H]1C[C@@H]2CC[C@@H](C)[C@@](O)(O2)C(=O)C(=O)N2CCCC[C@H]2C(=O)O[C@H]([C@@H](C)C[C@@H]2CC[C@@H](OCCO)[C@H](OC)C2)CC(=O)[C@H](C)/C=C(\C)[C@@H](O)[C@@H](OC)C(=O)[C@H](C)C[C@H](C)/C=C/C=C/C=C/1C`: in assay [2], the SSMD was 2.84, the cell count stood at 6750 and the plate-normalised HSF1 focus index is 1.15 (inactive).

With `CCCCC[C@H](O)CCCC(=O)O`, the fold fluorescence in assay [1] is 4.65 [at 265.6 µM] (inactive).

As to `CCCCCCCC/C=C\CCCCCCCC(=O)OC[C@H](O)COP(=O)(O)O`, in assay [1], the fold fluorescence was 3.84 (inactive).

On to `CCCCC/C=C\C=C\[C@@H](O)CCCCCCCC(=O)O`, for which, in assay [3], the survival is 108 (inactive). The fold fluorescence in assay [1] was 5.71 [at 1 µM] (inactive).

For `CCCCC[C@@H](O)/C=C/[C@H]1[C@@H]2C/C(=C/CCCC(=O)O)O[C@@H]2C[C@@H]1O`, the fold fluorescence in assay [1] was 4.1 (inactive).

Take `CCCCC[C@@H](O)/C=C/[C@H]1[C@H](CCCCCCC(=O)O)[C@H](O)C[C@@H]1O`: the fold fluorescence in [1] is 3.58 (inactive).

`COC1=C2C[C@H](C)C[C@@H](OC)[C@@H](O)[C@H](C)/C=C(\C)[C@@H](OC(N)=O)[C@H](OC)/C=C\C=C(/C)C(=O)NC(=CC1=O)C2=O`: the fold fluorescence in assay [1] is 25.2 [at 89.2 µM] (inactive).

As for `CCCCCCCCCCCCCCCCOC[C@@H](COP(=O)([O-])OCC[N+](C)(C)C)OC(=O)NC`, the fold fluorescence in [1] was 5.1 (inactive).

In the case of `CCCCC/C=C\C/C=C\C/C=C\C/C=C\CCCC(=O)O[C@@H](COCCCCCCCCCCCCCCCC)COP(=O)([O-])OCC[N+](C)(C)C`, the fold fluorescence in [1] was 5.54 (inactive).

As for `O=C(O)CCC/C=C\C[C@H]1[C@H](/C=C/[C@H](O)COc2cccc(Cl)c2)[C@@H](O)C[C@H]1O`, in assay [1], the fold fluorescence is 4.34 (inactive).

In the case of `COc1c(O)c2c(=O)cc(OC)c3c4c(OC)cc(=O)c5c(O)c(OC)c(C[C@H](C)OC(=O)c6ccccc6)c(c(c1C[C@H](C)OC(=O)Oc1ccc(O)cc1)c23)c54`, in assay [1], the fold fluorescence was 6.48 [at 6.3 µM] (inactive).

For `C=C1C(=O)O[C@@H]2C3OC3(C)CC/C=C(\C)CC[C@@H]12` (stereo partly specified), the inhibition (usually the change of the read-out against control, counted positive when it falls) in [4] worked out at 14.3%. Also, the score in [5] is 0.94. Moreover, the rescue above control in assay [6] was determined as 8.2. For the same compound, the cytochrome c release ratio in assay [7] was determined as 0.54. In assay [8], this compound had an inhibition of aggregation of 93.6%. Moreover, the glutamate uptake change in [9] was -11%. This compound showed an aggregation suppression score in [10] of 0.572. The fold fluorescence in assay [1] was 11.6 [at 201.4 µM] (inactive).

With `CCCCC/C=C\C[C@H](O)/C=C/C=C/C=C\[C@H](O)CCCC(=O)O`, in [1], the fold fluorescence was 3.97 [at 1 µM] (inactive).

With `O=C(Nc1ncc([N+](=O)[O-])s1)c1ccc([N+](=O)[O-])c(Cl)c1`, in [2], the SSMD turned out to be 2.47, the cell count stood at 7090 and the plate-normalised HSF1 focus index is 1.15 (inactive).

For the compound `COCCN1C2=C(C(=O)c3ccccc3C2=O)N(Cc2cnccn2)C1C` (stereo unspecified), in assay [2], the SSMD is 2.27, the cell count is 6910 and the plate-normalised HSF1 focus index is 1.13 (inactive).

`O=C(O)CCC/C=C\C[C@@H]1C(=O)C[C@H](O)[C@H]1/C=C/[C@H](O)CCc1ccccc1`: the fold fluorescence in assay [1] was 4.52 (inactive).

As to `CCCCCCOC(=O)C1(O)CC2OC1(C)n1c3ccccc3c3c4c(c5c6ccccc6n2c5c31)C(=O)NC4` (stereo unspecified), the fold fluorescence in assay [1] was 4.72 [at 9.3 µM] (inactive).

As for `CC(/C=C/C(=O)NO)=C\[C@H](C)C(=O)c1ccc(N(C)C)cc1`, the fold fluorescence in [1] is 17.7 [at 165.4 µM] (inactive).

As to `CCCCCCCCCCCCCCCCCCOC[C@@H](COP(=O)([O-])OCC[N+](C)(C)C)OC`, the fold fluorescence in [1] was 5.31 (inactive).

With `C[C@@H]1CCN(C(=O)C(CCCN=C(N)N)NS(=O)(=O)c2cccc3c2NC[C@H](C)C3)C(C(=O)O)C1` (stereo partly specified), the outcome in [11] was inactive.

Turning to `NC(=O)c1cc[n+](CC2=C(C(=O)O)N3C(=O)[C@@H](NC(=O)[C@@H](c4ccccc4)S(=O)(=O)O)[C@H]3SC2)cc1`, the result in assay [11] was inactive.

Take `O=C1Nc2ccc(-c3cccnc3)cc2/C1=C/c1ccc[nH]1`: in assay [2], the SSMD is -1.39, the cell count worked out at 7060 and the plate-normalised HSF1 focus index was 0.916 (inactive).
